# Screening results (PubChem)
# Most compounds without a hit are left out; they make up all but 3.5% or so of the library.
# TEAD-YAP inh – TEAD-YAP interaction inhibition | HEK-TIYL cells, TEAD-Gal4/YAP UAS-luciferase luminescence | inhibition, % at 9.12 µM | 640,000 tested, 1.4% active; in the data active = inhibition above about 32%
# FBW7 act – human FBW7 E3 ligase activation, primary screen; AlphaScreen FBW7–phospho-cyclin E peptide binding, activator screen; normalized activity (activation), % at 26.1 µM; 650,000 tested, 0.13% active; Q969H0; in the data active = normalized activity above about 1.9%;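 also: purified mutant Fbw7 with reduced substrate affinity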
# Target sequence (Q969H0 whole entry, looked up): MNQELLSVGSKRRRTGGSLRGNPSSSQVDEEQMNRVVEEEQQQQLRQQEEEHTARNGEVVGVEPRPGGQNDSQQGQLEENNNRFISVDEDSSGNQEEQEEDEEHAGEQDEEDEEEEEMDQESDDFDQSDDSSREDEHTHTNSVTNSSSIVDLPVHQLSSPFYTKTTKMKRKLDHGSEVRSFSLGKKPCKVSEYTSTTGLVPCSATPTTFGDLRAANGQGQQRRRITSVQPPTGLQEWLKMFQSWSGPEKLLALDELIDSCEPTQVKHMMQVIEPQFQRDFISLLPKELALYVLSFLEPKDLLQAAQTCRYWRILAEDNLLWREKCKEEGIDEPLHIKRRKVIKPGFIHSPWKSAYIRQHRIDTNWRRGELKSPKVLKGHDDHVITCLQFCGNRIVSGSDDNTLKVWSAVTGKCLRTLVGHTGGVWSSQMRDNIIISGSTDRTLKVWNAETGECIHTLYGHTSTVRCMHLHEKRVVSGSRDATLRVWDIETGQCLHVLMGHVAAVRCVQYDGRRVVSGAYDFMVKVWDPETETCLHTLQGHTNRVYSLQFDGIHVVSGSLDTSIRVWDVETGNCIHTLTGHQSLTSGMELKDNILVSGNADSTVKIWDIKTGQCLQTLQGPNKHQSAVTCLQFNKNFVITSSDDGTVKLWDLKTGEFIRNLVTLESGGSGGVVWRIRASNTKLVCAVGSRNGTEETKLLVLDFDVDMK
# MITF primary – blocks human microphthalmia-associated transcription factor; O75030; AlphaScreen MITF homodimerization, bead proximity signal; inhibition, % at 2.6 µM; 650,000 tested, 0.91% active; in the data active = inhibition above about 50%
# GPR151 ag – activates the human receptor GPR151; Q8TDV0; PathHunter beta-arrestin GPR151 cells, luminescence; activation, % at 11.2 µM; 650,000 tested, 1% active; AID 1508602; in the data active = activation above about 4.9%
# MITF inh conf – confirmation of human MITF inhibitors; shares compounds with MITF primary; AlphaScreen MITF homodimerization, biotin/His-MITF beads; inhibition, % at 2.6 µM; 4,700 tested, 16% active;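 active = inhibition above a cutoff derived from the DMSO control wells, cut at about 28% in these data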;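 also: inhibitors lower the bead chemiluminescence by keeping MITF from dimerizing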
# AS interf DR – optically interferes with AlphaScreen signal in dose response | shares compounds with MITF primary | AlphaScreen optical interference counterscreen, cell-free | IC50, µM | 480 tested, 6% active | AID 1259373; call rule not given here
# AS interf ctr – AlphaScreen optical interference, counter-screen. 4,700 tested, 7.6% active. shares compounds with MITF primary. inhibition, % at 2.6 µM. LysRS AlphaScreen counterscreen, signal interference, triplicate;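 active = inhibition above a cutoff derived from the DMSO control wells, cut at about 30% in these data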
# Hits are given with their value; i = inactive; nt = no result given; ! = a repeat was not active.
SMILES,TEAD-YAP inh,FBW7 act,MITF primary,GPR151 ag,MITF inh conf,AS interf ctr,others
Cc1ccc2nc(-c3ccc(NC(=O)CNCC(C)(C)CN(C)C)cc3)sc2c1,i,i,52,i,i,i,
CCN(CC)CCOC(=O)COc1cccc(C)c1,i,i,i,i,nt,nt,
CCCCOC(=O)N1CCN(C(=O)OCCCC)CC1,i,i,i,i,nt,nt,
CCc1ccccc1NS(=O)(=O)c1ccc(OC)c(C)c1,i,i,i,i,nt,nt,
Cc1ccc(N[C@@H]2OC[C@@H](O)C(O)C2O)cc1N[C@@H]1OC[C@@H](O)C(O)C1O (stereo partly specified),i,i,72.3,i,70.8,i,
CCc1cccc(OCC(O)CNCc2cccnc2)c1 (stereo unspecified),i,i,76,i,i,i,
COc1cc(OC)c(OC)cc1CN1CCN(Cc2cccc(C)c2)CC1,i,i,83.1,i,i,i,
O=C(Cc1ccc(F)cc1)NCC1(c2cccs2)CCOCC1,i,i,i,i,nt,nt,
CC(=O)c1c(C(C)=O)c(C)n(-c2ccc(C)c(N)c2)c1C,i,i,i,i,nt,nt,
O=C1/C(=C\N(C(=O)c2ccccc2)c2ccccc2)Sc2ccccc21,i,i,i,i,nt,nt,
CCOc1ccc(-c2cn3c(CC(=O)N4CCN(c5ccccc5)CC4)csc3n2)cc1,i,i,55,i,i,i,
CN1CCN(CCOCCOc2ccc(Cl)cc2C(C)(C)C)CC1,i,i,68,i,i,33,
Cc1ccc(/C=N/Nc2cccc(C(=O)O)c2)o1,i,i,59.2,i,i,i,
O=C(NNC(=S)NCc1ccc(Cl)cc1)c1ccccn1,i,i,112,i,102,100,
FC(F)(F)c1ccccc1CN1CCN(Cc2ccccc2Br)CC1,i,i,62,i,i,i,
CCCCNC(=O)c1sc2nc(C)nc(N(C)c3ccc(C(C)C)cc3)c2c1C,i,i,i,i,nt,nt,
Cn1c(-c2ccc3c(c2)OCO3)cnc1NCc1cccc(F)c1,i,i,54,i,i,i,
O=C(OCC(=O)c1ccc([N+](=O)[O-])cc1)C(=O)OCC(=O)c1ccc([N+](=O)[O-])cc1,i,i,60.7,i,i,i,
CC(C)C[C@@H]1NC(=O)[C@H]2CN(C(=O)NCc3ccccc3)CCN2C1=O,i,i,78.3,i,72.3,i,AS interf DR=i
Cc1nc2ccncc2cc1C(=O)NCc1ccccn1,i,i,i,i,nt,nt,
CC1CCC(N2CCN(Cc3cccc(F)c3)CC2)CC1 (stereo unspecified),i,i,54,i,i,i,
COc1ccccc1/C=C/CN1CCN(Cc2ccccc2)CC1,i,i,i,i,nt,nt,
CC1CCCC(N2CCN(C(=O)c3ccncc3)CC2)C1 (stereo unspecified),i,i,53,i,i,i,
COc1ccc(C2(C(F)(F)F)NC(=O)N3CCN=C3S2)cc1 (stereo unspecified),i,i,i,i,nt,nt,
O=C1OC(c2ccc(Cl)c([N+](=O)[O-])c2)=N/C1=C/c1cccc(Cl)c1,i,i,i,i,nt,nt,
SMILES,TEAD-YAP inh,FBW7 act,MITF primary,GPR151 ag,MITF inh conf,AS interf ctr,others
Cc1ccc(NC(=O)COc2ccccc2)c(N)c1,i,i,i,i,nt,nt,
CSc1ccc(CN2CCN(C3CCCC3)CC2)cc1,i,i,54.3,i,i,i,
O=C(NCCNC1CC(=O)N(c2ccccc2)C1=O)c1ccc(Cl)cc1 (stereo unspecified),i,i,i,i,nt,nt,
O=C(CSc1ccccn1)N1CCc2nncn2CC1,i,i,i,i,nt,nt,
COc1ccc(C2c3[nH]c4ccccc4c3CCN2C(=O)CNC(C)=O)c(C)c1C (stereo unspecified),i,i,i,i,nt,nt,
CCOc1ccc(CN2CCC(N3CCCC(C)C3)CC2)cc1 (stereo unspecified),i,i,52.7,i,i,i,
COc1ccccc1NC(=O)C1=C(C)NC(SCC(=O)Nc2cccc(C)c2C)=C(C#N)C1c1ccco1 (stereo unspecified),32,i,56,i,i,i,
O=C(CN1CCCC1)Nc1ccccc1N1CCCCC1,i,i,62,i,i,i,
COc1cc(OC)c(OC)cc1CN1CCN(Cc2ccncc2)CC1,i,i,79.7,i,i,i,
COc1cccc(CC(=O)Nc2nnc(-c3ccco3)c(-c3ccco3)n2)c1,i,i,63,i,80,i,AS interf DR=i
CCOc1cc(CN2CCN(Cc3ccccc3[N+](=O)[O-])CC2)ccc1OC,i,i,71,i,i,i,
CCOc1cc(CN2CCN(Cc3ccccc3Cl)CC2)ccc1OC,i,i,67,i,i,i,
COc1ccc(CN2CCN(C3CCCC(C)C3)CC2)c(OC)c1OC (stereo unspecified),i,i,54,i,i,i,
CN1CCN(C2=CC(=[N+]3CCCC3)CC(C)(C)C2)CC1,i,i,i,i,nt,nt,
CNc1nsnc1C(=O)O,i,i,i,i,nt,nt,
CN(C)c1ccc2c(c1)OC(N)=C(C#N)C2c1ccc(C(F)(F)F)cc1 (stereo unspecified),i,i,i,i,nt,nt,
Cc1ccc(OCCOCCN2CCN(C)CC2)c(C)c1,i,i,65,i,i,i,
Clc1cccc(Cl)c1OCCCCn1ccnc1,i,i,52.2,i,i,i,
CCOc1cc(/C=C2\SC(=S)N(CCOC)C2=O)ccc1O,i,i,i,i,nt,nt,
COc1ccc2c(c1)C(C)=CC(C)(C)N2C(N)=S,i,i,72,i,65,54,
CC1Cc2ccccc2N1C(=O)CN1CCCN(CC(=O)N2c3ccccc3CC2C)CC1 (stereo unspecified),i,i,62.2,i,i,i,
O=C(NCc1ccc2c(c1)OCO2)C1CCN(Cc2nc3ccccc3[nH]2)CC1,i,i,63,i,i,i,
O=C(NCCN1CCOCC1)C1CCN(Cc2ccc(Cl)c(Cl)c2)CC1,i,i,69.4,i,i,i,
Nc1nnnn1/N=C/c1ccc(-c2ccc(F)c(Cl)c2)o1,i,i,83.3,i,i,i,
Cn1ccnc1C(NC(=O)C1CC1)c1ccc(F)c(F)c1 (stereo unspecified),i,i,i,i,nt,nt,
SMILES,TEAD-YAP inh,FBW7 act,MITF primary,GPR151 ag,MITF inh conf,AS interf ctr,others
CCOC(=O)C(C)Oc1ccc2c(=O)c(Oc3ccc(OC)cc3)coc2c1 (stereo unspecified),i,i,i,i,nt,nt,
CN1CCN(CCOCCOc2ccccc2Br)CC1,i,i,i,i,nt,nt,
C=CCOc1cccc(C(=O)NCCc2ccccc2)c1,i,i,i,i,nt,nt,
COc1ccc(C(=O)N2CCN(Cc3cccnc3)CC2)cc1OC,i,i,78,i,i,i,
CCOc1cccc(OCCOCCNC(C)(C)C)c1,i,i,67,i,i,i,
COc1cc(OC)c(OC)cc1CN1CCN(Cc2ccc(C)cc2)CC1,i,i,63.2,i,71.3,i,AS interf DR=i
CCOC(=O)C1CCN(C(=O)C2CCN(Cc3cccc(OC)c3)CC2)CC1,i,i,52,i,i,i,
COc1cccc(NC(=O)C2C3C=CC4(O3)C2C(=O)N(CCN2CCCCCC2)C4C(=O)NC2CCCCC2C)c1 (stereo unspecified),i,i,i,i,nt,nt,
CCCCCCCCCCCCCCCCCC(=O)OCC,nt,nt,i,i,nt,nt,
O=C(c1ccc(F)cc1)N1CCN(C2CCN(Cc3ccccc3)CC2)CC1,i,i,57.2,i,i,i,
Cc1ccccc1S(=O)(=O)Cc1ccc(C(=O)N2CCCCC2)o1,i,i,i,i,nt,nt,
O=C(O)c1ccc(Sc2ccncc2)cc1,i,i,i,i,nt,nt,
O=C(NCc1ccco1)C1CCN(Cc2cccc(Cl)c2Cl)CC1,i,i,51,i,i,i,
